Myeloid diff 2: promotes myeloid progenitor differentiation; ER-HoxA9 myeloid progenitors, lysozyme-GFP differentiation, flow cytometry; calls only at 10 µM; 1% of 360,000 active;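 active means normalized GFP-positive differentiation at or above the plate's own cutoff, the solvent-only control mean plus 3 SD; inconclusive means no clear call, values can overlap the other calls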;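 further: cells exposed to compound for four days before flow analysis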
iPSC survival up: enhancers of human iPSC single-cell survival | hiPSC single-cell survival, ATPlite luminescence; 100% = ROCK inhibitor wells, 0% = DMSO | survival enhancement, % at 20 µM | 0.044% of 360,000 active; in the data active means survival enhancement above about 18%;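 further: cells exposed to compounds for 16 hours before the ATP read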
MIN6 prolif: induces beta-cell replication in MIN6 cells. MIN6 cells proliferation, ATPlite luminescence, 48 h; cells starved in 0.2% serum; 100% = growth in 10% serum. proliferation, % at 10 µM. 0.29% of 330,000 active. AID 2380;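 active means compounds whose signal lies at least 3.5 SD above the mean of all wells on their plate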
Cardio protect: myocardial damage modulation in H9c2 cells. H9c2 cardiomyocytes, H2O2 injury protection, ATPLite, 2 h. protection from H2O2 cell death, % at 20 µM. 0.63% of 360,000 active;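 active means compounds giving at least 50% protection of heart cells from peroxide-induced death in the single-dose screen, raw or plate-pattern-corrected value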
ABCB6 inh 2: human ABCB6 transporter inhibition; 0.19% of 360,000 active; fluorescence ratio to DMSO, % at 10 µM; K562-ABCB6 porphyrin accumulation, flow cytometry, 1 h; active compounds read low;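 active means fluorescence ratio to DMSO below 75%, the collection mean minus 3 SD; inconclusive means too few cells collected in the well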;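 further: signal is porphyrin accumulated inside mitochondria; lower ratio means ABCB6 inhibition with less porphyrin fluorescence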
Target sequence (Q9NP58 whole entry, looked up): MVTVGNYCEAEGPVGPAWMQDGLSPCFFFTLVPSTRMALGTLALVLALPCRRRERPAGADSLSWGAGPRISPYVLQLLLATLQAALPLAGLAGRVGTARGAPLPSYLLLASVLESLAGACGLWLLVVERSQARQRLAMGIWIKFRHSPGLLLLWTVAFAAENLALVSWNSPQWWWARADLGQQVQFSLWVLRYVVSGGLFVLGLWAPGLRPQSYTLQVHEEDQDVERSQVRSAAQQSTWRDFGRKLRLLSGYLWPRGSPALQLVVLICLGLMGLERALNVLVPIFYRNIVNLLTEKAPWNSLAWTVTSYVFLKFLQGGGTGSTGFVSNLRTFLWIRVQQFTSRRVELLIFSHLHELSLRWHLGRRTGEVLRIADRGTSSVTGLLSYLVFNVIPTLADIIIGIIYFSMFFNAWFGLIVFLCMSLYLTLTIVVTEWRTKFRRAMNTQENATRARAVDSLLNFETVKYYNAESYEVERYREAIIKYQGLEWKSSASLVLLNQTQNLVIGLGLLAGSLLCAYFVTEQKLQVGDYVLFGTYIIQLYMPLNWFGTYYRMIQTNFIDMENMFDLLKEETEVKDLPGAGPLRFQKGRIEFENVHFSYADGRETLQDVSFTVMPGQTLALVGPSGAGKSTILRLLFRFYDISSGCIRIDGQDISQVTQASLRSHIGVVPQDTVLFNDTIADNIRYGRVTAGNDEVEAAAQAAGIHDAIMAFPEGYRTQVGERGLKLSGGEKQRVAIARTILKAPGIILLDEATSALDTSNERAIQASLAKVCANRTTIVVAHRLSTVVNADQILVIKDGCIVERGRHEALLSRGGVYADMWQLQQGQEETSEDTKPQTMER
A number is an active result; n = inactive; u = inconclusive; x = no result given; + = active, no number. A selection: hits, their analogues and other compounds. The true share with any hit is near 2.2%.

SMILES	Myeloid diff 2	iPSC survival up	MIN6 prolif	Cardio protect	ABCB6 inh 2
CCOC(=O)c1sc(S(C)(=O)=O)c2c1CC(C)(C)C/C2=N/O	n	n	n	n	n
Cc1cccc(C(=O)O/N=C(\N)c2ccc(Cl)cc2)c1	n	n	n	n	n
CC(=O)c1ccc(NC(=O)CN2C(=O)CCC2=O)cc1	n	n	n	n	n
Cc1ccc(NCc2n[nH]c(=S)n2-c2ccccc2)c(C)c1	n	n	n	n	n
CC1CCC(NC(=O)C2CCC(CNS(=O)(=O)c3ccccc3)CC2)CC1 (centres undefined)	n	n	n	n	n
O[C@H]1C[C@H](c2ccccc2)N(CC2CCCCC2)C[C@@H]1n1cc(-c2ccc(F)cc2)nn1	n	n	x	n	n
CN(C)c1ccnc(-n2cccc2/C=N/O)c1C#N	n	n	n	n	n
COc1ccccc1C(=O)Nc1ccnn1C1CCN(C/C=C/c2ccc(F)cc2)CC1	+	n	n	n	n
COC(=O)c1ccccc1N1C(=O)C2C(C1=O)[C@H]1C=C[C@@H]2C1 (some centres undefined)	n	n	n	n	n
CN(C)S(=O)(=O)c1ccc(C(=O)Nc2nnc(-c3cccs3)o2)cc1	n	n	n	n	n
Cc1ccc(/C(N)=N/OC(=O)c2ccc(Cl)cc2Cl)cc1	+	n	n	n	n
CN(C)c1ccc(C(=N)Cc2ccc3ccccc3n2)cc1	+	n	x	n	n
O=C(CNC(=O)[C@@H]1Cc2ccccc2CN1)Nc1ccc2c(c1)OCO2	+	n	n	n	n
CC1Nc2ncnc(N3CCN(c4ccccc4)CC3)c2N(Cc2ccc(Br)cc2)C1=O (centres undefined)	n	n	n	62	n
COc1ccc(-c2cc(NC=O)c3ncc(-c4ccc(OC)c(OC)c4)n3c2)cc1OC	u	n	x	n	n
CCn1c(Cl)c(C=O)s/c1=N\S(=O)(=O)c1ccccc1	u	44	n	n	38
Cc1cc2ccccn2c1C(=S)NC(=O)c1ccccc1	n	n	n	n	n
COc1ccc(/C=N/NC(=O)c2ccccc2O)cc1CN1CCOCC1	n	n	n	n	n
CCOP(=O)(OCC)C(NC(=O)Nc1cccc(Cl)c1)C(N)=O (centres undefined)	n	n	n	n	n
CC1CC(C)CN(S(=O)(=O)c2ccc(C(=O)Nc3nnc(-c4cccs4)o3)cc2)C1 (centres undefined)	n	n	n	50	n
CCCCNC(=O)CO/N=C(\C)c1cc2ccccc2o1	+	n	n	n	n
c1cc2nc(C34CC5CC(CC(C5)C3)C4)[nH]c2cn1	+	n	n	n	n
CS/C(=N\S(=O)(=O)c1ccccc1)c1ccccc1	n	n	n	56	n
CCOC(=O)C1=C(C)N=c2sc(=Cc3cc(Cl)c(OCC(=O)O)c(Cl)c3)c(=O)n2C1c1cccc(OC)c1 (centres undefined)	+	n	x	n	n
Cc1ccc(C(=O)OCC(=O)N(C)c2c(N)n(Cc3ccccc3)c(=O)[nH]c2=O)s1	n	n	n	n	n
SMILES	Myeloid diff 2	iPSC survival up	MIN6 prolif	Cardio protect	ABCB6 inh 2
O=C1NC(=O)N(Cc2ccccc2)C1=O	+	n	n	n	n
Cc1nc(-c2nc(-c3c(C(=O)NNC(=O)Nc4ccccc4)noc3C)cs2)cs1	n	n	n	n	n
O=C(CNCc1ccco1)Nc1ccc(N2CCCCCC2)cc1	n	n	n	n	n
CC1Sc2ccc(S(=O)(=O)CCC(=O)N(C)Cc3ccco3)cc2NC1=O (centres undefined)	n	n	n	n	n
COc1ccc(C(c2sc3nc(C)nn3c2O)N2CCN(CCO)CC2)cc1OC (centres undefined)	+	n	n	n	n
Cc1ccc(Cn2c(SCCN3CCOCC3)nc3c2c(=O)n(C)c(=O)n3C)cc1	n	n	n	n	n
Cc1[nH]c2ccccc2c1/C=N/NC(=O)c1cccc([N+](=O)[O-])c1	n	n	n	n	n
COC(=O)c1ccc(NC(=O)C(=O)N2CCN(C(=S)Nc3ccc(OC)cc3)CC2)cc1	n	n	n	n	n
Cc1ccc2nc3c(cc(C(=O)NCCc4ccccc4)c(=N)n3CCN3CCOCC3)c(=O)n2c1	+	n	n	n	n
CCN(CC(=O)Nc1c(F)cccc1F)C(=O)CCCN1C(=O)c2ccccc2C1=O	n	n	x	n	n
O=C(NCc1cccs1)c1csc2c1CCCCC2	n	n	n	n	n
O=C1c2ccccc2S(=O)(=O)N1CCCN1C(=O)c2ccccc2S1(=O)=O	n	n	x	n	n
CCN(CC)c1nc(N)c2c(N)nc3c(c2c1C#N)CC(c1ccccc1)O3 (centres undefined)	n	n	n	n	n
CCCc1cc2c(cc1NC(=O)c1ccc(C(C)(C)C)cc1)OCO2	n	n	n	n	n
CCc1c(C)nc(N)c(C#N)c1-c1ccccc1	n	n	n	n	n
CCN1C/C(=C/c2cccc([N+](=O)[O-])c2)C(=O)/C(=C/c2cccc([N+](=O)[O-])c2)C1	u	38	x	n	n
Cc1ccccc1-n1c(SCC(=O)c2cc(C)n(C)c2C)nnc1-c1cccnc1	n	n	n	n	n
CCCCOc1ccc(-c2cc(C(F)(F)F)c(C#N)c(SCC(=O)O)n2)cc1	+	n	n	n	n
COc1cc2oc3ccc(C#Cc4ccc(N)cc4)cc3c(=O)c2cc1OC	n	n	x	57	n
O=C(c1ccc2nc[nH]c2c1)N1CCN(S(=O)(=O)c2cccc(Cl)c2)CC1	n	n	x	n	n
O=C(NCc1cn2ccsc2n1)c1cccs1	n	n	n	n	n
O=C(NCCC1=CCCCC1)C1CCC(=O)N(Cc2ccc(Cl)cc2)C1 (centres undefined)	+	n	n	n	n
Cc1cccc(OCC(=O)N/N=C\c2cccn2C)c1C	n	n	n	n	67
Cc1ccc(S(=O)(=O)CCSc2nc(C)cc(C(F)(F)F)c2C#N)cc1	+	n	n	n	n
COc1cc([N+](=O)[O-])ccc1-c1ccc(/C=N/NC(N)=O)o1	+	n	n	n	n
SMILES	Myeloid diff 2	iPSC survival up	MIN6 prolif	Cardio protect	ABCB6 inh 2
COC(=O)c1[nH]c2ccccc2c1NC(=O)CCN1CCSCC1	n	26	n	n	n
O=C(NC1CCCCC1)C(c1cccs1)N(Cc1cccs1)C(=O)c1cccs1 (centres undefined)	n	n	n	n	n
O=c1[nH]ccc2c(O)cccc12	n	n	n	90	n
O=C(NO)c1ccc(C(=O)N(C2CCCCC2)C2CCCCC2)cc1	n	n	n	81	n
O=C(O)c1ccc(/C=C2/SC(=S)N(Cc3ccccc3)C2=O)cc1	+	n	x	n	n
CCN(C[C@H]1N[C@@](C)(C(=O)OC)[C@H]2C(=O)N(Cc3ccccc3)C(=O)[C@@H]12)C(=O)c1ccc(C(C)(C)C)cc1	n	n	n	57	n
Cc1ccc2nc(/C(C#N)=C/c3ccc(-c4cccc([N+](=O)[O-])c4)o3)[nH]c2c1	+	n	x	n	n
NS(=O)(=O)c1ccc(NC(=O)COC(=O)CCc2nc3ccccc3c(=O)[nH]2)cc1	n	n	n	n	n
N#Cc1cc(C(=O)c2ccccc2O)cn(-c2nccs2)c1=O	n	n	x	n	n

Screens from PubChem.
